# Measured values as given in PubChem BioAssay (NCI).
# Compounds without any hit were thinned out: in the full panel of roughly 83,000, 20% have a hit.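 Plates (96-well) were seeded with cells, treated with compound at one concentration, and incubated for 48 hours before percent growth was determined.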 The source made the active and inactive calls. The calls were made as follows: active = growth percent below 10; inactive = the rest.
# Tested on: CCRF-CEM leukemia
# Assay: NCI-60 one-dose screen, 48 h (100 = growth as untreated, 0 = no growth, -100 = all killed)
# Details: 10 µM
row,SMILES,growth
1,Cc1nc(N)sc1C(=O)NCCO,60.6% (inactive)
2,CCCCCCCCCCCCCCCCC(=O)O.CCCCCCCCCCCCCCCCCC(=O)O.CCCCCCCCCCCCCCCCCC(=O)O.CCCCCCCCCCCCCCCCCC(=O)O.CCCCCCCCCCCCCCCCCC(=O)O.CO[CH-]OC12COC1CC(O)C1(C)C(O)C(OC(C)O)C3=C(C)C(OC(=O)C(O)C([NH-])c4ccccc4)CC(O)(C(OC(=O)c4ccccc4)C21)C3(C)C.[Cu+].[Zn].[Zn].[Zn].[Zn].[Zn] (centres undefined),23.7% (inactive)
3,O=S(=O)(O)CCI,106% (inactive)
4,CC1(C)NCCC[C@]2(C)[C@H]3CC=C4[C@@H]5C[C@](C)(COC(=O)c6ccccc6C(=O)O)CC[C@]5(C)CC[C@@]4(C)[C@]3(C)CC[C@@H]12,35.8% (inactive)
5,c1ccc2[nH]c(-c3ccc(OCCCCCOc4ccc(-c5nc6ccccc6[nH]5)cc4)cc3)nc2c1,-87.9% (active)
6,COc1nc(OC)nc(-c2cc(C(=O)c3ccc(Br)cc3)n3cc(C)cc(C)c23)n1,83.8% (inactive)
7,CN1CCN(Cc2ccc(NC(=O)c3ccc(C#Cc4c(N)ncc5ccc(F)cc45)cc3)cc2C(F)(F)F)CC1,-40.2% (active)
8,CC(C)(C)OC(=O)N1C/C(=C\c2ccccc2)C(=O)/C(=C/c2ccccc2)C1,76.4% (inactive)
9,O=C(CN1C(=O)NC(c2ccccc2)(c2ccccc2)C1=O)c1ccc(N2CCCC2)cc1,98.9% (inactive)
10,C[C@H]1C[C@@H](n2cnc3c(N)nccc32)[C@H](O)[C@@H]1O,23.6% (inactive)
11,Cc1nc2c(nnn2-c2ccccc2)c2nc(-c3ccccc3)oc(=O)c12,111% (inactive)
12,COc1cc2oc(-c3ccc(NC(=O)c4ccccc4)cc3)cc(=O)c2c(OC)c1OC,82.2% (inactive)
13,COc1cccc2c1n([O-])c1cccc(OC)c1[n+]2=O,9.03% (active)
14,CC1C(=O)CCCC1=O,92.1% (inactive)
15,Oc1ccccc1/C=N/N=C/c1c(O)ccc2ccccc12,7.8% (active)
16,FC(F)(F)c1cccc(-c2[nH]ncc2-c2nnnn2-c2ccccc2)c1,53.5% (inactive)
17,Nc1ccc(S(=O)(=O)c2ccc(NO)cc2)cc1,91.8% (inactive)
18,Nc1ccc(S(=O)(=O)Nc2cc(F)cc(F)c2)cc1,93.4% (inactive)
19,CC(C)(C)c1ccc([I+]c2ccc(C(C)(C)C)cc2)cc1,9.22% (active)
20,O=C1NCCN1/N=C/c1c(Cl)nc2n1CCS2,-62.2% (active)
21,CC(=O)OCC1O[C@@H](OC(C)=O)[C@@H](NC(=O)NS(=O)(=O)c2ccccc2)C(OC(C)=O)[C@@H]1OC(C)=O (some centres undefined),97% (inactive)
22,COc1ccc(Cn2cc3c(c2-c2ccccc2)CCc2cnoc2-3)cc1OC,17.1% (inactive)
23,CCn1cc(C(=O)O)c(=O)c2cc(F)c(N3CCN(S(=O)(=O)c4ccc(Cl)cc4)CC3)cc21,-0.845% (active)
24,Cc1ccc(C(=O)Nc2ccc(CN3CCN(C)CC3)c(C(F)(F)F)c2)cc1C#Cc1cnc(N)c2ccc(C#N)cc12,7.71% (active)
